In PubChem BioAssay AID1159580 (chemical genetic matrix, 2015):
Values joined by “and” are separate entries in the source; they are usually repeats but may differ in a detail not shown here. Identical values can stand only once. About 2,000 (36%) of roughly 5,500 compounds were called active. About 18% were inconclusive and are not listed. Rule as the data show it: active = normalized growth mostly below about 0.91 (no sharp cut-off); inconclusive = no clear call, values can overlap the other calls; inactive = mostly above about 0.92. Some of the results follow.

Test: chemical genetic growth profiling, strain panel (AID 1159580);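 also: tested at 20 µM; growth read once vehicle control cultures reached saturation at 30 °C; 1 = growth at the plate median or of vehicle wells; lower values mean less growth of the strain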
Conditions: S. cerevisiae deletion strains, growth OD

Measured: normalized growth

NC(=O)c1ccc[n+]([C@@H]2O[C@H](COP(=O)([O-])OP(=O)(O)OC[C@H]3O[C@@H](n4cnc5c(N)ncnc54)[C@H](O)[C@@H]3O)[C@@H](O)[C@H]2O)c1
inactive: locus YAL013W, strain DEP1, active compounds read low 0.974 | locus YAL021C, strain ccr4, active compounds read low 1.05 | locus YAL026C, strain drs2, active compounds read low 1.04 | locus YAL030W, strain snc1, active compounds read low 1.02 | locus YBL061C, strain skt5, active compounds read low 1.03 | locus YBR009C, strain hhf1, active compounds read low 1.05 | locus YBR021W, strain FUR4, active compounds read low 0.996 | locus YBR023C, strain chs3, active compounds read low 1.03 | locus YBR171W, strain sec66, active compounds read low 1.06 | locus YBR229C, strain ROT2, active compounds read low 0.949 | locus YBR231C, strain swc5, active compounds read low 1.03 | locus YBR279W, strain paf1, active compounds read low 1.02 | locus YCL011C, strain gbp2, active compounds read low 1.04 | locus YCL016C, strain dcc1, active compounds read low 1.04 | locus YCL029C, strain bik1, active compounds read low 0.99 | locus YCL061C, strain MRC1, active compounds read low 1.03 | locus YCL069W, strain vba3, active compounds read low 1.03 | locus YCR088W, strain abp1, active compounds read low 1.03 | locus YDL005C, strain med2, active compounds read low 1.02 | locus YDL035C, strain GPR1, active compounds read low 0.986 | locus YDL040C, strain nat1, active compounds read low 1.03 | locus YDL074C, strain BRE1, active compounds read low 1.03 | locus YDL101C, strain DUN1, active compounds read low 0.987 | locus YDL134C, strain PPH21, active compounds read low 0.978 | locus YDL185W, strain tfp1, active compounds read low 0.994 | locus YDL192W, strain arf1, active compounds read low 0.99 | locus YDR001C, strain nth1, active compounds read low 1.02 | locus YDR069C, strain doa4, active compounds read low 1.02 | locus YDR101C, strain arx1, active compounds read low 1.01 | locus YDR137W, strain rgp1, active compounds read low 1.07 | locus YDR150W, strain NUM1, active compounds read low 0.965 | locus YDR159W, strain sac3, active compounds read low 0.949 | locus YDR162C, strain NBP2, active compounds read low 0.973 | locus YDR195W, strain ref2 1.08 | locus YDR297W, strain sur2, active compounds read low 1.04 | locus YDR318W, strain mcm21, active compounds read low 1.02 | locus YDR334W, strain swr1, active compounds read low 1.02 | locus YDR335W, strain msn5, active compounds read low 1.05 | locus YDR388W, active compounds read low 0.99 | locus YDR392W, strain spt3, active compounds read low 1.08 | locus YDR502C, strain sam2, active compounds read low 0.992 | locus YEL003W, strain gim4, active compounds read low 1.02 | locus YEL037C, strain rad23, active compounds read low 1.03 | locus YEL061C, strain CIN8 (second series), active compounds read low 1.02 | locus YEL061C, strain CIN8, active compounds read low 0.981 | locus YER015W, strain faa2, active compounds read low 1.04 | locus YER016W, strain bim1, active compounds read low 1.04 | locus YER110C, active compounds read low 0.973 | locus YER111C, strain swi4, active compounds read low 1.03 | locus YER155C, strain BEM2 (second series), active compounds read low 1.06 | locus YER155C, strain BEM2, active compounds read low 0.99 | locus YER167W, strain BCK2, active compounds read low 0.987 | locus YFR010W, strain ubp6, active compounds read low 1.05 | locus YGL078C, strain dbp3, active compounds read low 0.998 | locus YGL086W, strain mad1, active compounds read low 0.992 | locus YGL167C, strain pmr1, active compounds read low 1.04 | locus YGL173C, strain kem1, active compounds read low 1.04 | locus YGL227W, strain vid30, active compounds read low 1.03 | locus YGL240W, strain doc1, active compounds read low 1.02 | locus YGL248W, strain PDE1, active compounds read low 0.977 | locus YGL253W, strain hxk2, active compounds read low 1.04 | locus YGR078C, strain PAC10, active compounds read low 1.02 | locus YGR135W, strain pre9, active compounds read low 1 | locus YGR229C, strain SMI1, active compounds read low 1.02 | locus YGR252W, strain gcn5, active compounds read low 0.913 | locus YHR013C, strain ard1, active compounds read low 1.08 | locus YHR027C, strain rpn1, active compounds read low 1.03 | locus YHR030C, strain SLT2, active compounds read low 0.981 and 0.987 | locus YHR079C, strain IRE1 (second series), active compounds read low 1 | locus YHR079C, strain IRE1, active compounds read low 0.962 | locus YHR094C, strain hxt1, active compounds read low 0.993 | locus YHR129C, strain ARP1, active compounds read low 0.996 | locus YHR142W, strain chs7, active compounds read low 1.09 | locus YHR200W, strain rpn10, active compounds read low 0.994 | locus YIL066C, strain RNR3, active compounds read low 0.982 | locus YIL073C, strain SPO22, active compounds read low 0.985 | locus YIL125W, strain kgd1, active compounds read low 0.986 | locus YIR030C, strain dcg1, active compounds read low 0.988 | locus YJL092W, strain hpr5, active compounds read low 1.02 | locus YJL095W, strain BCK1 (second series), active compounds read low 1.02 | locus YJL095W, strain BCK1, active compounds read low 1.03 and 0.983 | locus YJL115W, strain asf1, active compounds read low 1.03 | locus YJL129C, strain trk1, active compounds read low 1.06 | locus YJL134W, strain LCB3, active compounds read low 0.977 | locus YJL154C, strain vps35, active compounds read low 1.02 | locus YJL164C, strain tpk1, active compounds read low 1.05 | locus YJL166W, strain qcr8, active compounds read low 1.03 | locus YJL168C, strain set2, active compounds read low 0.995 | locus YJL187C, strain SWE1 (second series), active compounds read low 0.987 | locus YJR043C, strain POL32, active compounds read low 1.02 | locus YJR066W, strain TOR1, active compounds read low 0.943
